{
  "source": "paper PMC12136788",
  "binders": {"B1": {"name": "27242051_27281840_773_CDS_ENSMUSG00000009621_ENSMUST00000056176|mouse|control|control (ssRNA)", "RNA": "GGGAGUUCUACAGUCCGACGAUCCAGCUCACUGUUUCUUAGUCCAAAUUUGUCAUGGCAGACUUUGAGGAAGGUGCGAAUAUUCUUCAGACACAAGAACUGGGACAUCUGCGGCCGGAAGUUGAUGUCCUUAAGGUCGAUGGACAACAGAGGAUUGAGCAUCA"}, "B2": {"name": "chr20:43533646:43533647:+_ENSG00000166913_ENST00000353703|hu_mus|FALSE|FALSE (ssRNA)", "RNA": "GGGAGUUCUACAGUCCGACGAUCGAAAUUCAGCGCCAGGCCGAGGCGAAUCGGGUGUGUAGGCUGCAUUUCUUUCUUGCUGAUUUCAAAUGCUUCUUGGUAAGCCUGCUGGGAGUUGGACACCGUGGUUUGUUUAUUUUCUCCCAACAGAGGAUUGAGCAUCA"}, "B3": {"name": "chr1:171751117:171751118:+_ENSG00000010165_ENST00000361735|hu_hu|motif|central (ssRNA)", "RNA": "GGGAGUUCUACAGUCCGACGAUCCUUUUAGGUAAGAGGUUCAUGUUCCUACUGCCGAAGCUGCGUUUUCAAGACUCCCCGGUUCCCUGUGAGAUACCAUUUGAGGAGCUUGCCCACCACACGCAGGCUCCGGGACACUGCAGUCAACAGAGGAUUGAGCAUCA"}, "B4": {"name": "chr10:120833061:120833062:-_ENSG00000107581_ENST00000369144|perfect_dup|motif|central (ssRNA)", "RNA": "GGGAGUUCUACAGUCCGACGAUCUUGGGACUCUUCUUUAGCAGCUUCUGUUUUUUCCUCUGCUAAUUUCAAAUAUGCCCGGACAACAUCUUCUAAAGAUUUAAUGUUUACCUGUUGGCAUAUGUUCUUAUAUUGAUAUAACCCCAACAGAGGAUUGAGCAUCA"}, "B5": {"name": "18861418_18861648_5666_CDS_ENSG00000157106_ENST00000446231|human|control|control (ssRNA)", "RNA": "GGGAGUUCUACAGUCCGACGAUCCAGCCUAGGGUCAUCCUCAUCUAAAGGAAUUUGACCAGCGUUGAGUUUAAGGAAAGUAAAGUAUGCACUGCAAGAGAGUUUGUACAGGCUGAAUAUUCUAUCUACAACUUUCCUCCACACCAACAGAGGAUUGAGCAUCA"}, "B6": {"name": "chr11:48615247:48615248:+_ENSMUSG00000020372_ENSMUST00000020640|perfect_dup|FALSE|FALSE (ssRNA)", "RNA": "GGGAGUUCUACAGUCCGACGAUCUCCAUCCCAGGAGCCUGAGAGGGCAAACUGGCCAUCUGAGGAGAUAACCACAUCACUAACAAAGUGGGAGUGACCCCGCAGAGCACGCUGUGGAAUUCCAUAGUUGGUCUCAUCCCUGGUCAACAGAGGAUUGAGCAUCA"}, "B7": {"name": "chr5:110835399:110835400:-_ENSG00000164211_ENST00000296632|hu_hu|motif|central (ssRNA)", "RNA": "GGGAGUUCUACAGUCCGACGAUCUGAGAGCCUGUCUCAAAAUUUAAAAAAAAAAAAGUGAAAAUGCCCUCUCUUAGAUAGCGGUUUACUUUAGGAAUAAAACCAAACAUUGUACUAGUGAACCAAAAACAUUUCAAAUUUUUCCAACAGAGGAUUGAGCAUCA"}, "B8": {"name": "chr1:39494564:39494565:+_ENSG00000168653_ENST00000372967|hu_hu|hu_hu_hu_mus_True|68_78 (ssRNA)", "RNA": "GGGAGUUCUACAGUCCGACGAUCAUGCAUUCGCCUCAUCGUUUUGUACCGAAGCAAACACUCUACGAAAUCAUCAUACUCUAUCUUGCACUCCUUUUUCGCCCGGGUCCCACCGAUCCCGUGUGCACACUCUAUCCACUCUUUCAACAGAGGAUUGAGCAUCA"}, "B9": {"name": "chr14:66974463:66974464:+_ENSMUSG00000022044_ENSMUST00000074523|mus_hu|mus_mus_mus_hu_False|18_58 (ssRNA)", "RNA": "GGGAGUUCUACAGUCCGACGAUCUUGUAGGACGACUUAUUCAGGGGAUCGGCCAGGAAGCAGGAGCAGAACAAGGACACUAGUGGGAGCUCCUUCAUCUUCUCUUUGUAGGCAGCAAGAGUCAUGUUUCUGGGAUCUGGUGGCCAACAGAGGAUUGAGCAUCA"}, "B10": {"name": "chr5:125866394:125866395:-_ENSMUSG00000008348_ENSMUST00000136312|mus_hu|FALSE|FALSE (ssRNA)", "RNA": "GGGAGUUCUACAGUCCGACGAUCACAACUUUAUUGAAAGGAAAGUGCAAUGAAAUUUGUUGAAACCUUAAAAGGGGAAACUUAGACACCCCCCCUCAAGCGCAGGACCAAGUGCAGAGUGGACUCUUUCUGGAUGUUGUAGUCCAACAGAGGAUUGAGCAUCA"}, "B11": {"name": "44041996_44042116_73_3pUTR_ENSMUSG00000034342_ENSMUST00000037644|mouse|control|control (ssRNA)", "RNA": "GGGAGUUCUACAGUCCGACGAUCUCGGCCGCGAGCGAGGGAAUGGAGCCGGGCGAGAAGGAGGGGCCUCUCCGGCAACCACCGCCGGCGCUCGCAGCCCAGGGAGUGAGAGGGAGGCGCCCGCCCUGAGGCGCGCCCCUGCGCCAACAGAGGAUUGAGCAUCA"}, "B12": {"name": "chr19:16212804:16212805:+_ENSG00000167460_ENST00000300933|hu_mus|hu_hu_hu_mus_False|78_78 (ssRNA)", "RNA": "GGGAGUUCUACAGUCCGACGAUCAACAAUUCUGGAGUGAAGGAAAGAUGUAACAUGCAAUUAAUUAAAAGCUCAGUCAGAAGGCACAUGGGCAACAAUGAUCACCCCAGCAUUCUCGCUUGGAAUGCUUAAAGACAAUCUGUUCAACAGAGGAUUGAGCAUCA"}, "B13": {"name": "chr14:54894545:54894546:-_ENSG00000100528_ENST00000216416|hu_mus|FALSE|FALSE (ssRNA)", "RNA": "GGGAGUUCUACAGUCCGACGAUCCUUCAUUGGUGGCGUUUUGCAUGCACUUAACUGGACCGAUUCUUCUGUGUUGUUCUAAGAGCUCACCAGAACAUAGAUCAUGCCGUAUAGGUAGUAAAAAAACGCUAGAAGGUAAAAAGCCAACAGAGGAUUGAGCAUCA"}, "B14": {"name": "chr12:96259795:96259796:+_ENSG00000139343_ENST00000266735|hu_mus|motif|central (ssRNA)", "RNA": "GGGAGUUCUACAGUCCGACGAUCGAGGACAUUAUUACACCUUAUUAGAACUUCGCCCAGAUGUCCAGACAGCGCCCCAUCGGUGUACUCUUCUGUAUUUGCAAGCUGCAUGUUCAUGUAGCCAUCCACGGAGACCAGGUAGCCCAACAGAGGAUUGAGCAUCA"}, "B15": {"name": "chr11:106117246:106117247:-_ENSMUSG00000020706_ENSMUST00000021048|mus_mus|motif|central (ssRNA)", "RNA": "GGGAGUUCUACAGUCCGACGAUCGCAGGCCUUACAAGUUAAAAGUAGAGGCUAGGAAGUAGAGUGCAAUAACUCGUAUCCGGAACGCUAGGAAGCAUCAACCAGAAGUUCUAUAUCUCUUCACAAAACUAGUGACCUCCAGUACAACAGAGGAUUGAGCAUCA"}, "B16": {"name": "chr7:20150648:20150649:-_ENSMUSG00000044709_ENSMUST00000117222|mus_mus|FALSE|FALSE (ssRNA)", "RNA": "GGGAGUUCUACAGUCCGACGAUCCUUGAAAGAAUAGGAAAUUAUGUCACUACAUCGAAGCAAGGCCUCGGCCUGUACACCUAUGGGAGUCUGCAGUUGGGAAACGUAGAAGUUGGCCACAUCCAGGUCUGUGGCUCCAAACUGCAACAGAGGAUUGAGCAUCA"}, "B17": {"name": "chr7:7679991:7679992:-_ENSG00000106399_ENST00000396682|hu_hu|hu_hu_hu_mus_False|18_58 (ssRNA)", "RNA": "GGGAGUUCUACAGUCCGACGAUCUGGGAUGAAUCUUUUCCAGCUUCCCCACGAAGCACACGGGCCGGUCGAUAUACUGAGCUAGCAUGCUGGCGUUGACGCGCGCUUUGGGGAGCUCCAUCAUGUCCUCCAUGAUUCUGCCGCCAACAGAGGAUUGAGCAUCA"}, "B18": {"name": "chrX:20248820:20248821:+_ENSMUSG00000001924_ENSMUST00000001989|mus_mus|mus_mus_mus_hu_True|48_58 (ssRNA)", "RNA": "GGGAGUUCUACAGUCCGACGAUCGGCGAAGUCCGUCACCACAAAGUCAGGUUCUGCCAGUGAGGCCACCAAGGAUUUAAAACUAAUCUUUUUCGGUACUUUGACCUGACUGACGAUGCCUCCACGGAUGUAGUCGGAGAAGUUCAACAGAGGAUUGAGCAUCA"}, "B19": {"name": "chr9:95013113:95013114:-_ENSG00000196305_ENST00000443024|hu_hu|hu_hu_hu_mus_False|78_78 (ssRNA)", "RNA": "GGGAGUUCUACAGUCCGACGAUCCUCAGUCAGAAAGGGCGUGUAAGGGGCCAUCAGUCUGCAAAGAGAAAGCAGGACACUGAACAGUGUCUCCAGAGCCAUGACACAGUCUUCCACCCCACUCUCACCCUUUAACCUCCUCCUCAACAGAGGAUUGAGCAUCA"}, "B20": {"name": "chr16:45382771:45382772:-_ENSMUSG00000022661_ENSMUST00000163230|mus_mus|mus_mus_mus_hu_True|48_88 (ssRNA)", "RNA": "GGGAGUUCUACAGUCCGACGAUCCUGGGUCAUGUUAUAAGACAAAUGGAUAGGGAGGGCAUGCUUCUCAAAAAAUGUGAGCUAUUGACUAAGACUAACAAUAUUUAUCUAGCUAUAAAAAUAAGUUAAAUGAAUAAGUUAAGACAACAGAGGAUUGAGCAUCA"}, "B21": {"name": "chrX:148369326:148369327:+_ENSMUSG00000025261_ENSMUST00000112622|mus_hu|FALSE|FALSE (ssRNA)", "RNA": "GGGAGUUCUACAGUCCGACGAUCCUUGUCUCGCAUUGAAUCAUUAGCUGUGCACAUCAACACAUUCCAAGCACAAAUUAAGAAAUGCAAACAGAACAAAAAAAUAUAUAUAUAUAUAAUUUUUUCCCCUAUCCAAAGGUUUCACAACAGAGGAUUGAGCAUCA"}, "B22": {"name": "52112337_52131274_754_3pUTR_ENSMUSG00000022637_ENSMUST00000114471|mouse|control|control (ssRNA)", "RNA": "GGGAGUUCUACAGUCCGACGAUCAUCAAUGGUUGACUUCAGAGCCAUUGCUUCCAGGCCAGAGCUGAUCUGAUGGACCUCAUGCAGGCACUGUCUGAAGACUUUCCAUGGUACAAUAGUUUUGUCUCCAAAAAACUUCCUCCACAACAGAGGAUUGAGCAUCA"}},
  "note": "Over roughly 24,000 sequences, “enrichment r” has its median near 0.99; the highest 2% begin near 3.7. The list is a sample of the results.",
  "data": [
    {"target": "T1, UNK ZnF1-3 (human, UniProt Q9C0B0 31-174)", "T1 sequence": "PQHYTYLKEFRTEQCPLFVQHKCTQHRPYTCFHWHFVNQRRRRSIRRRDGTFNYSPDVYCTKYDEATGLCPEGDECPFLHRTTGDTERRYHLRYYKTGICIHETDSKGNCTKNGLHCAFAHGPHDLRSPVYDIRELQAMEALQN", "assay": "nsRBNS (natural sequence RNA bind-n-seq); RBNS binding buffer (assumed for nsRBNS): 25 mM Tris pH 7.5, 150 mM KCl, 3 mM MgCl2, 0.01% Triton X-100, 500 ug/ml BSA, 20 U/ml SUPERase-In, 4 C; UNK is unkempt and MSI1 is Musashi-1; names of the RNAs are library labels; protein concentration not given here; high values mean tight binding", "units": {"binding signal": "enrichment R"}, "values": [
      {"binder": "B1", "binding signal": 1.21},
      {"binder": "B2", "binding signal": 0.604},
      {"binder": "B3", "binding signal": 0.55},
      {"binder": "B4", "binding signal": 0.789},
      {"binder": "B5", "binding signal": 1.36},
      {"binder": "B6", "binding signal": 1.14},
      {"binder": "B7", "binding signal": 1.93},
      {"binder": "B8", "binding signal": 0.667},
      {"binder": "B9", "binding signal": 2.28},
      {"binder": "B10", "binding signal": 1.57},
      {"binder": "B11", "binding signal": 0.497},
      {"binder": "B12", "binding signal": 1.31},
      {"binder": "B13", "binding signal": 1.42},
      {"binder": "B14", "binding signal": 0.83},
      {"binder": "B15", "binding signal": 1.8},
      {"binder": "B16", "binding signal": 0.807},
      {"binder": "B17", "binding signal": 0.939},
      {"binder": "B18", "binding signal": 1.04},
      {"binder": "B19", "binding signal": 1.44},
      {"binder": "B20", "binding signal": 2.26},
      {"binder": "B21", "binding signal": 0.406},
      {"binder": "B22", "binding signal": 0.85}
    ]}
  ]
}
